The text below walks through data of PMC8384837, “Expanding the binding specificity for RNA recognition by a PUF domain”.

What all share (assay): yeast three-hybrid, YBZ-1, SC-Leu-His + 0.5 mM 3-AT, 4 days
Common to all, as to settings: tags: N-Gal4 AD-HA kept; label: inside an RPR1-promoter hybrid RNA with tandem MS2 sites; ssRNA

One test has as its target PUM1 PUF domain R1-RVE (Homo sapiens, UniProt Q14671 828-1176, S863R;R864V;Q867E). The method in brief: (§1)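 The interaction score is the logarithmic change in variant frequency from input to selection. It uses log2, with a pseudocount of 1 for absent variants, and frequencies came from PCR-amplified, Illumina-sequenced repeat regions. The libraries were Pumilio-1 PUF domains randomized at the three base-contacting residues per repeat, co-expressed with matching RNA elements in strain YBZ-1 (LexA–MS2 coat fusion, HIS3 reporter). Plating lasted four days on SC-Leu (input) or SC-Leu-His + 0.5 mM 3-AT (selection).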

In a further test the target is PUM1 PUF domain R1-TRK (Homo sapiens, UniProt Q14671 828-1176, S863T;Q867K). The method in brief:
as §1

In a further test the target is PUM1 PUF domain R1-TKR (Homo sapiens, UniProt Q14671 828-1176, S863T;R864K;Q867R). The essentials:
as §1

In another test the target is PUM1 PUF domain R1-NVR (Homo sapiens, UniProt Q14671 828-1176, S863N;R864V;Q867R). The essentials: as §1
A further test addresses PUM1 PUF domain R7-ECA (Homo sapiens, UniProt Q14671 828-1176, S1079E;N1080C;E1083A). The essentials:
as §1

The next test concerns the target PUM1 PUF domain R3-RVK (Homo sapiens, UniProt Q14671 828-1176, C935R;R936V;Q939K). The essentials: as §1
The next test addresses PUM1 PUF domain R3-SND (Homo sapiens, UniProt Q14671 828-1176, C935S;R936N;Q939D). The essentials: as §1
The next test deals with PUM1 PUF domain R8-VFR (Homo sapiens, UniProt Q14671 828-1176, N1122V;Y1123F;Q1126R). The essentials:
as §1

The target in a further test is PUM1 PUF domain R8-LFW (Homo sapiens, UniProt Q14671 828-1176, N1122L;Y1123F;Q1126W). The method in brief: as §1
Another test concerns the target PUM1 PUF domain R8-FWR (Homo sapiens, UniProt Q14671 828-1176, N1122F;Y1123W;Q1126R). The method in brief: as §1
A further test has as its target PUM1 PUF domain R3-MYD (Homo sapiens, UniProt Q14671 828-1176, C935M;R936Y;Q939D). The essentials:
as §1

Another test addresses PUM1 PUF domain R3-ARV (Homo sapiens, UniProt Q14671 828-1176, C935A;Q939V). The method in brief:
as §1

For the next test, the target named is PUM1 PUF domain R5-RQR (Homo sapiens, UniProt Q14671 828-1176, C1007R;R1008Q;Q1011R). The essentials: as §1
The target of a further test is PUM1 PUF domain R3-PRQ (Homo sapiens, UniProt Q14671 828-1176, C935P). The essentials:
as §1

Another test addresses PUM1 PUF domain R5-RKM (Homo sapiens, UniProt Q14671 828-1176, C1007R;R1008K;Q1011M). The essentials:
as §1

Another test deals with PUM1 PUF domain R4-YRM (Homo sapiens, UniProt Q14671 828-1176, N971Y;H972R;Q975M). The method in brief: as §1
In a further test the target is PUM1 PUF domain R4-PYR (Homo sapiens, UniProt Q14671 828-1176, N971P;H972Y;Q975R). The method in brief: as §1
A further test has as its target PUM1 PUF domain R5-KAV (Homo sapiens, UniProt Q14671 828-1176, C1007K;R1008A;Q1011V). The method in brief: as §1
In the next test the target is PUM1 PUF domain R5-AYM (Homo sapiens, UniProt Q14671 828-1176, C1007A;R1008Y;Q1011M). The method in brief: as §1
Another test concerns the target PUM1 PUF domain R2-VWP (Homo sapiens, UniProt Q14671 828-1176, N899V;Y900W;Q903P). The essentials: as §1

PUM1 PUF domain R3-RVK, sequence (Q14671 828-1176 C935R/R936V/Q939K): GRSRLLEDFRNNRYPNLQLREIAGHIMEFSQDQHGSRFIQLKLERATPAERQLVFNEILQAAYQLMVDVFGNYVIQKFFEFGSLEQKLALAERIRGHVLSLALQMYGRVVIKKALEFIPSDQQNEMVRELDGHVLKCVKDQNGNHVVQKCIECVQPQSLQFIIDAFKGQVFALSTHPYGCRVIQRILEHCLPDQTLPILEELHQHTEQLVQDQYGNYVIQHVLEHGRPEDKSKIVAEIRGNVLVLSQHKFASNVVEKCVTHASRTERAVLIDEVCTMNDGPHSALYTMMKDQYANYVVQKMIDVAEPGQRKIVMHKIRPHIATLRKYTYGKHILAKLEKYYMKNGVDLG
PUM1 PUF domain R5-RQR, sequence (Q14671 828-1176 C1007R/R1008Q/Q1011R): as the sequence (Q14671 828-1176 C935R/R936V/Q939K) above, with R108C, V109R, K112Q, C180R, R181Q, Q184R counted along it
PUM1 PUF domain R1-RVE, sequence (Q14671 828-1176 S863R/R864V/Q867E): as the sequence (Q14671 828-1176 C935R/R936V/Q939K) above, with S36R, R37V, Q40E, R108C, V109R, K112Q counted along it
PUM1 PUF domain R3-ARV, sequence (Q14671 828-1176 C935A/Q939V): as the sequence (Q14671 828-1176 C935R/R936V/Q939K) above, with R108A, V109R, K112V counted along it
PUM1 PUF domain R8-VFR, sequence (Q14671 828-1176 N1122V/Y1123F/Q1126R): as the sequence (Q14671 828-1176 C935R/R936V/Q939K) above, with R108C, V109R, K112Q, N295V, Y296F, Q299R counted along it
PUM1 PUF domain R4-PYR, sequence (Q14671 828-1176 N971P/H972Y/Q975R): as the sequence (Q14671 828-1176 C935R/R936V/Q939K) above, with R108C, V109R, K112Q, N144P, H145Y, Q148R counted along it
PUM1 PUF domain R7-ECA, sequence (Q14671 828-1176 S1079E/N1080C/E1083A): as the sequence (Q14671 828-1176 C935R/R936V/Q939K) above, with R108C, V109R, K112Q, S252E, N253C, E256A counted along it
PUM1 PUF domain R8-LFW, sequence (Q14671 828-1176 N1122L/Y1123F/Q1126W): as the sequence (Q14671 828-1176 C935R/R936V/Q939K) above, with R108C, V109R, K112Q, N295L, Y296F, Q299W counted along it
PUM1 PUF domain R1-NVR, sequence (Q14671 828-1176 S863N/R864V/Q867R): as the sequence (Q14671 828-1176 C935R/R936V/Q939K) above, with S36N, R37V, Q40R, R108C, V109R, K112Q counted along it
PUM1 PUF domain R1-TKR, sequence (Q14671 828-1176 S863T/R864K/Q867R): as the sequence (Q14671 828-1176 C935R/R936V/Q939K) above, with S36T, R37K, Q40R, R108C, V109R, K112Q counted along it
PUM1 PUF domain R8-FWR, sequence (Q14671 828-1176 N1122F/Y1123W/Q1126R): as the sequence (Q14671 828-1176 C935R/R936V/Q939K) above, with R108C, V109R, K112Q, N295F, Y296W, Q299R counted along it
PUM1 PUF domain R1-TRK, sequence (Q14671 828-1176 S863T/Q867K): as the sequence (Q14671 828-1176 C935R/R936V/Q939K) above, with S36T, Q40K, R108C, V109R, K112Q counted along it
PUM1 PUF domain R4-YRM, sequence (Q14671 828-1176 N971Y/H972R/Q975M): as the sequence (Q14671 828-1176 C935R/R936V/Q939K) above, with R108C, V109R, K112Q, N144Y, H145R, Q148M counted along it
PUM1 PUF domain R5-RKM, sequence (Q14671 828-1176 C1007R/R1008K/Q1011M): as the sequence (Q14671 828-1176 C935R/R936V/Q939K) above, with R108C, V109R, K112Q, C180R, R181K, Q184M counted along it
PUM1 PUF domain R3-SND, sequence (Q14671 828-1176 C935S/R936N/Q939D): as the sequence (Q14671 828-1176 C935R/R936V/Q939K) above, with R108S, V109N, K112D counted along it
PUM1 PUF domain R3-MYD, sequence (Q14671 828-1176 C935M/R936Y/Q939D): as the sequence (Q14671 828-1176 C935R/R936V/Q939K) above, with R108M, V109Y, K112D counted along it
PUM1 PUF domain R5-AYM, sequence (Q14671 828-1176 C1007A/R1008Y/Q1011M): as the sequence (Q14671 828-1176 C935R/R936V/Q939K) above, with R108C, V109R, K112Q, C180A, R181Y, Q184M counted along it
PUM1 PUF domain R2-VWP, sequence (Q14671 828-1176 N899V/Y900W/Q903P): as the sequence (Q14671 828-1176 C935R/R936V/Q939K) above, with N72V, Y73W, Q76P, R108C, V109R, K112Q counted along it
PUM1 PUF domain R3-PRQ, sequence (Q14671 828-1176 C935P): as the sequence (Q14671 828-1176 C935R/R936V/Q939K) above, with R108P, V109R, K112Q counted along it
PUM1 PUF domain R5-KAV, sequence (Q14671 828-1176 C1007K/R1008A/Q1011V): as the sequence (Q14671 828-1176 C935R/R936V/Q939K) above, with R108C, V109R, K112Q, C180K, R181A, Q184V counted along it

With “GGCUAGAACUAGUGGAUCCCCCGGCGCCCGGCGGCUCGAGCCCGGGUAAGUGUAAAUGGUCUGCAUGCCGCCGGGCGCCAUGCCUGCAGGUCGACUCUAGAAAACAUG”, the binding signal with PUM1 PUF domain R1-RVE was 1.35 log2 enrichment (interaction score).

Take “GGCUAGAACUAGUGGAUCCCCCGGCGCCCGGCGGCUCGAGCCCGGGUAAGUGUAAAUUGUCUGCAUGCCGCCGGGCGCCAUGCCUGCAGGUCGACUCUAGAAAACAUG”: the binding signal with PUM1 PUF domain R1-TRK was 3.04 log2 enrichment (interaction score); with PUM1 PUF domain R1-TKR, 1.37 log2 enrichment (interaction score); with PUM1 PUF domain R1-RVE it was 2.57 log2 enrichment (interaction score); with PUM1 PUF domain R1-NVR, 3.93 log2 enrichment (interaction score).

As for “GGCUAGAACUAGUGGAUCCCCCGGCGCCCGGCGGCUCGAGCCCGGGUAAGUUUAAAUAGUCUGCAUGCCGCCGGGCGCCAUGCCUGCAGGUCGACUCUAGAAAACAUG”, in the test with PUM1 PUF domain R7-ECA, the binding signal is 3.96 log2 enrichment (interaction score).

Turning to “GGCUAGAACUAGUGGAUCCCCCGGCGCCCGGCGGCUCGAGCCCGGGUAAGUGUAAGUAGUCUGCAUGCCGCCGGGCGCCAUGCCUGCAGGUCGACUCUAGAAAACAUG”, the figures for the binding signal with PUM1 PUF domain R3-RVK and with PUM1 PUF domain R3-SND were 2.53 log2 enrichment (interaction score) and 5.25 log2 enrichment (interaction score), respectively.

As for “GGCUAGAACUAGUGGAUCCCCCGGCGCCCGGCGGCUCGAGCCCGGGUAAGCGUAAAUAGUCUGCAUGCCGCCGGGCGCCAUGCCUGCAGGUCGACUCUAGAAAACAUG”, the binding signal with PUM1 PUF domain R8-VFR is 4.1 log2 enrichment (interaction score); in the test with PUM1 PUF domain R8-LFW, 2.4 log2 enrichment (interaction score); with PUM1 PUF domain R8-FWR, 3.91 log2 enrichment (interaction score).

With “GGCUAGAACUAGUGGAUCCCCCGGCGCCCGGCGGCUCGAGCCCGGGUAAGUGUAAUUAGUCUGCAUGCCGCCGGGCGCCAUGCCUGCAGGUCGACUCUAGAAAACAUG”, the binding signal with PUM1 PUF domain R3-RVK is 5.35 log2 enrichment (interaction score); with PUM1 PUF domain R3-MYD, 2.42 log2 enrichment (interaction score); in the test with PUM1 PUF domain R3-ARV, 1.96 log2 enrichment (interaction score).

With “GGCUAGAACUAGUGGAUCCCCCGGCGCCCGGCGGCUCGAGCCCGGGUAAGUGUUAAUAGUCUGCAUGCCGCCGGGCGCCAUGCCUGCAGGUCGACUCUAGAAAACAUG”, the binding signal in the test with PUM1 PUF domain R5-RQR is 4.81 log2 enrichment (interaction score).

On to “GGCUAGAACUAGUGGAUCCCCCGGCGCCCGGCGGCUCGAGCCCGGGUAAGUCUAAAUAGUCUGCAUGCCGCCGGGCGCCAUGCCUGCAGGUCGACUCUAGAAAACAUG”, for which the binding signal in the test with PUM1 PUF domain R7-ECA is 1.26 log2 enrichment (interaction score).

“GGCUAGAACUAGUGGAUCCCCCGGCGCCCGGCGGCUCGAGCCCGGGUAAGUGUAAAUCGUCUGCAUGCCGCCGGGCGCCAUGCCUGCAGGUCGACUCUAGAAAACAUG”: the binding signal in the test with PUM1 PUF domain R1-TKR was 6.21 log2 enrichment (interaction score); in the test with PUM1 PUF domain R1-RVE it was 2.37 log2 enrichment (interaction score); with PUM1 PUF domain R1-NVR, 5.44 log2 enrichment (interaction score).

Regarding “GGCUAGAACUAGUGGAUCCCCCGGCGCCCGGCGGCUCGAGCCCGGGUAAGUGUAAAUAGUCUGCAUGCCGCCGGGCGCCAUGCCUGCAGGUCGACUCUAGAAAACAUG”, the binding signal with PUM1 PUF domain R3-RVK was 2.2 log2 enrichment (interaction score); in the test with PUM1 PUF domain R3-PRQ, 4.52 log2 enrichment (interaction score); with PUM1 PUF domain R8-VFR it was 3.9 log2 enrichment (interaction score); with PUM1 PUF domain R8-LFW, 2.5 log2 enrichment (interaction score); in the test with PUM1 PUF domain R5-RQR, 1 log2 enrichment (interaction score); with PUM1 PUF domain R5-RKM, 2.32 log2 enrichment (interaction score). The binding signal with PUM1 PUF domain R4-YRM was 2.31 log2 enrichment (interaction score); with PUM1 PUF domain R8-FWR, 3.71 log2 enrichment (interaction score); with PUM1 PUF domain R3-ARV, 3.82 log2 enrichment (interaction score).

“GGCUAGAACUAGUGGAUCCCCCGGCGCCCGGCGGCUCGAGCCCGGGUAAGUGUAUAUAGUCUGCAUGCCGCCGGGCGCCAUGCCUGCAGGUCGACUCUAGAAAACAUG”: the binding signal with PUM1 PUF domain R4-PYR was 7.09 log2 enrichment (interaction score).

Regarding “GGCUAGAACUAGUGGAUCCCCCGGCGCCCGGCGGCUCGAGCCCGGGUAAGUGUACAUAGUCUGCAUGCCGCCGGGCGCCAUGCCUGCAGGUCGACUCUAGAAAACAUG”, the binding signal in the test with PUM1 PUF domain R4-PYR was 5.23 log2 enrichment (interaction score).

Take “GGCUAGAACUAGUGGAUCCCCCGGCGCCCGGCGGCUCGAGCCCGGGUAAGUGUCAAUAGUCUGCAUGCCGCCGGGCGCCAUGCCUGCAGGUCGACUCUAGAAAACAUG”: the binding signal in the test with PUM1 PUF domain R5-KAV was 4 log2 enrichment (interaction score); with PUM1 PUF domain R5-RQR, 4.51 log2 enrichment (interaction score); with PUM1 PUF domain R5-AYM, 2.95 log2 enrichment (interaction score).

In the case of “GGCUAGAACUAGUGGAUCCCCCGGCGCCCGGCGGCUCGAGCCCGGGUAAGUGUAAAAAGUCUGCAUGCCGCCGGGCGCCAUGCCUGCAGGUCGACUCUAGAAAACAUG”, the binding signal with PUM1 PUF domain R2-VWP was 4.15 log2 enrichment (interaction score).
